Among the data in PubChem BioAssay (NCATS) are Potency values, retold here.

The source made the active and inactive calls. Entries that show only a call come without a potency. The call rests on the fitted dose curve; in most records, active means well fitted cell-killing curve with a large enough effect; inconclusive means small, poorly fitted or top-dose-only effect; inactive means flat fitted curve, though single readings scatter.
Potency means the concentration at half of the fitted maximal effect.

A short description of this assay: Cell Viability - LYMP1-002 - Assay at 24 hr (AID 993). Particulars: LYMP1-002 lymphoblastoid cells viability; series mostly up to 92.2 µM. The source says:
NIH Chemical Genomics Center [NCGC]
NIH Molecular Libraries Screening Centers Network [MLSCN]
National Institutes of Environmental Health Sciences [NIEHS]
National Toxicology Program [NTP]
We have developed a 1536-well cell-based assay for quantitative high throughput screening (qHTS) against a number of cell lines to determine in vitro cytotoxicity of small molecules. This particular assay uses a human lymphoblastoid cell line (LYMP1-002) purchased from Coriell Institute for Medical Research.
NCGC Assay Protocol Summary:
The CellTiter-Glo luminescent cell viability assay (Promega) is a homogeneous method to measure the number of viable cells in culture. The end point readout of this assay is based on quantitation of intracellular ATP, an indicator of metabolic activity, using the luciferase reaction. Luciferase catalyzes the oxidation of beetle Luciferin to oxyluciferin and light in the presence of ATP. The luminescent signal is proportional to amount of ATP present.
Using the CellTiter-Glo luminescent cell viability assay, the amount of cellular ATP was measured in the lymphoblastoid cell line with complete culture medium following compound treatment for 24 hours. The assay was performed in opaque white Kalypsys 1536-well plates. In the screen, tetraoctylammonium bromide was used as positive control. Library compounds were measured for their ability to cause acute toxicity in the cell line, as reflected by a decrease in intracellular ATP levels, in a concentration-dependent manner. […] AC50 values were determined from concentration-response data modeled with the standard Hill equation.
qHTS protocol for CellTiter Glo lymphoblastoid cellular assay
[Step] [Parameter] [Value] [Description]
1. Reagent; 5 uL; 2500 lymphoblastoid cells/well
2. Time; 5 hr; 37 C incubation
4. Controls; 23 nL; Tetraoctylammonium bromide 6.4pM to 92 uM
5. Time; 24 hr; 37 C incubation
6. Reagent; 5 uL; CellTiter Glo reagent
7. Time; 30 min; Room Temperature
8. Detection; Luminescence; Viewlux plate reader
Keywords: cell viability, cytotoxicity, lymphoblastoid cell line, luminescence, NTPHTS, NTPHTS_NCGC, NIEHS, DSSTox, MLSMR, MLSCN, NIH Roadmap, qHTS, NCGC
With `C[C@H]1O[C@@H](O[C@H]2[C@@H](O)C[C@H](O[C@H]3[C@@H](O)C[C@H](O[C@H]4CC[C@@]5(C)[C@H](CC[C@@H]6[C@@H]5C[C@@H](O)[C@]5(C)[C@@H](C7=CC(=O)OC7)CC[C@]65O)C4)O[C@@H]3C)O[C@@H]2C)C[C@H](O)[C@@H]1O`, the Potency is 0.158 µM (active).

Take `Cc1ccc(S(=O)(=O)O)cc1C`: the Potency entry is “inactive”.

For `O=c1n(CC2CO2)c(=O)n(CC2CO2)c(=O)n1CC1CO1` (configuration not stated), the Potency was 39.8 µM (active).

As to `CC(C)O`, the Potency entry is “inactive”.

As to `CCOC(C)OCC`, the Potency entry is “inactive”.

For the molecule `Nc1ncnc2c1ncn2[C@H]1CC[C@@H](CO)O1`, the Potency entry was “inactive”.

With `CC(C)(C)CC(C)(C)c1ccc(OCCO)cc1`, the Potency result was “inactive”.

On to `OCc1ccccc1`, for which the Potency entry was “inactive”.

As to `ClC(Cl)Cl`, the Potency result is “inactive”.

For `CO/N=C(/C(=O)N[C@@H]1C(=O)N2C(C(=O)O)=C(COC(N)=O)CS[C@H]12)c1ccco1`, the Potency result is “inactive”.

Consider `c1ccc2ccccc2c1`, for which the Potency result was “inactive”.

For the molecule `CO`, the Potency result was “inactive”.

Regarding `NC(N)=O`, the Potency result is “inactive”.

As for `CC[C@H]1OC(=O)[C@H](C)[C@@H](O[C@H]2C[C@@](C)(OC)[C@@H](O)[C@H](C)O2)[C@H](C)[C@@H](O[C@@H]2O[C@H](C)C[C@H](N(C)C)[C@H]2O)[C@](C)(O)C[C@@H](C)CN(C)[C@H](C)[C@@H](O)[C@]1(C)O`, the Potency entry was “inactive”.

For the molecule `CC1=CC(=O)NS(=O)(=O)O1`, the Potency entry is “inactive”.

As for `CCCCO`, the Potency entry is “inactive”.

Consider `Nc1ccc(N=Nc2ccccc2)c(N)n1`, for which the Potency entry was “inactive”.

For `OCl`, the Potency entry was “inactive”.

In the case of `CC/C=C\C/C=C\C/C=C\CCCCCCCC(=O)O`, the Potency result was “inactive”.

On to `NCCN`, for which the Potency entry was “inactive”.

Consider `Oc1cccc(O)c1O`, for which the Potency result was “inactive”.

As to `COC(=O)c1ccccc1O`, the Potency entry was “inactive”.

With `C[C@H](CCC(=O)O)[C@H]1CC[C@H]2[C@@H]3[C@H](O)C[C@@H]4C[C@H](O)CC[C@]4(C)[C@H]3C[C@H](O)[C@]12C`, the Potency result is “inactive”.

On to `Oc1ccc(/C=C/c2cc(O)cc(O)c2)cc1`, for which the Potency entry is “inactive”.

As to `Cc1ncc[nH]1`, the Potency entry is “inactive”.

On to `OCC(O)CO`, for which the Potency result was “inactive”.

For the molecule `C=C1C(CCl)(CCl)C2(Cl)C(Cl)C(Cl)C1(Cl)C2(Cl)Cl` (configuration not stated), the Potency is 50.1 µM (active).

With `C[C@H](CCC(=O)O)[C@H]1CC[C@H]2[C@@H]3CC[C@@H]4C[C@H](O)CC[C@]4(C)[C@H]3C[C@H](O)[C@]12C`, the Potency entry is “inactive”.

Consider `Nc1nccs1`, for which the Potency entry is “inactive”.

For the molecule `O=P(O)(O)O`, the Potency result was “inactive”.

For the molecule `OB(O)O`, the Potency entry is “inactive”.

Regarding `OC[C@H]1O[C@@H]2O[C@H]3[C@H](O)[C@@H](O)[C@@H](O[C@H]4[C@H](O)[C@@H](O)[C@@H](O[C@H]5[C@H](O)[C@@H](O)[C@@H](O[C@H]6[C@H](O)[C@@H](O)[C@@H](O[C@H]7[C@H](O)[C@@H](O)[C@@H](O[C@H]1[C@H](O)[C@H]2O)O[C@@H]7CO)O[C@@H]6CO)O[C@@H]5CO)O[C@@H]4CO)O[C@@H]3CO`, the Potency entry was “inactive”.

Consider `CCCCC`, for which the Potency entry is “inactive”.

As to `CC1=CCC2CC1C2(C)C` (configuration not stated), the Potency result was “inactive”.

`[O-][N+](=Nc1ccccc1)c1ccccc1`: the Potency result was “inactive”.

As to `O.O.O.O.O.O.O.O=S(=O)([O-])[O-].[Co+2]`, the Potency result was “inactive”.

In the case of `C/C=C/C=C/C(=O)O`, the Potency entry is “inactive”.
